The supplement of paper PMC11001985
Unmarked numbers belong to inactive results.

Compound: C#CCNC(=O)CCSSCCC(=O)NCCc1ccc(C=O)c(C=O)c1
Test: lysine labeling ratio R10:1 (500 µM / 50 µM probe), SILAC-ABPP in living cells; higher = lower intrinsic lysine reactivity toward the probe, active = 2 or less
Details: HeLa; probe concentrations 500 vs 50 µM
Summary of the method: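 The two probe levels, 50 µM and 500 µM, of an alkyne-tagged, disulfide-linked lysine probe were applied to living light and heavy SILAC HeLa cells in PBS at room temperature, and the labels were run in both forward and reverse orientation. Mixed lysates underwent biotin-azide click chemistry, trypsin digestion, neutravidin capture, DTT release and alkylation before LC-MS/MS on a TIMS-TOF Pro. R is the filtered median high-probe/low-probe MS1 peptide ratio for each lysine, summarised as the median over forward and reverse replicates. Nothing above 20 is reported; such values are set to 20.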

Chain of UniProt P54760 (P54760 whole entry): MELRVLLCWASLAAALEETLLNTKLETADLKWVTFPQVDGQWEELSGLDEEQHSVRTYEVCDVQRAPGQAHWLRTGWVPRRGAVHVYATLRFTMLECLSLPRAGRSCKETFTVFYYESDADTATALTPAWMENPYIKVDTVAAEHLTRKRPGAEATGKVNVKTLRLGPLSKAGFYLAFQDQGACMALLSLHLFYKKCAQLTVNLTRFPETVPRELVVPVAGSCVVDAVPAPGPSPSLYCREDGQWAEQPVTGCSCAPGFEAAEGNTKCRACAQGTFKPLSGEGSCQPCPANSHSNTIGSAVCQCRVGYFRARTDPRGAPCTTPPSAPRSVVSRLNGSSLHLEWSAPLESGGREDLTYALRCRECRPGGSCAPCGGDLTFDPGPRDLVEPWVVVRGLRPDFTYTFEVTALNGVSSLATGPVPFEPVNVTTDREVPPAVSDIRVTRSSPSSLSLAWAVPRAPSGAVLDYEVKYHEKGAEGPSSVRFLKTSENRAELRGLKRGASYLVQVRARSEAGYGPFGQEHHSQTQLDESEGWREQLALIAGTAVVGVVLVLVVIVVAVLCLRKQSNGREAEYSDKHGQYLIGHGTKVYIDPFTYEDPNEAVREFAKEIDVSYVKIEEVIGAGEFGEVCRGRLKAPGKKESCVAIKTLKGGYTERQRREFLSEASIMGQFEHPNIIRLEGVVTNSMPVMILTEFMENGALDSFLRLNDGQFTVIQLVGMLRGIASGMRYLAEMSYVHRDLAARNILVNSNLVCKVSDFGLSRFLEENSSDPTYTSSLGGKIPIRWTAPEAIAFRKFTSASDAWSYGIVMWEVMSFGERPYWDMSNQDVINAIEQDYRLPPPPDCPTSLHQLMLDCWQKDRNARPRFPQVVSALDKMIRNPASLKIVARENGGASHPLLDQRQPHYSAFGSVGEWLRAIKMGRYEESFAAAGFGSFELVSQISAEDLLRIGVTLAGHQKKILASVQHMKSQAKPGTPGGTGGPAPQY
Chain of UniProt P60842 (P60842 whole entry): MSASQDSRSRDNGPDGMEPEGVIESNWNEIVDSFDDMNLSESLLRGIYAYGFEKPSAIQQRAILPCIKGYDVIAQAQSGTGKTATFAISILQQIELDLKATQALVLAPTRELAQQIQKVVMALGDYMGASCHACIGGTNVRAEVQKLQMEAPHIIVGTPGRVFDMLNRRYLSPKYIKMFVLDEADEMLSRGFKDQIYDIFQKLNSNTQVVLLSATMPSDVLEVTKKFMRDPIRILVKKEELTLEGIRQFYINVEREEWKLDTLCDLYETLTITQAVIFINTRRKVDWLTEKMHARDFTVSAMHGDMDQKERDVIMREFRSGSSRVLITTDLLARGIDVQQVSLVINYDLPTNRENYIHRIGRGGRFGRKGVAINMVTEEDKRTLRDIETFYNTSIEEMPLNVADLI
Chain of UniProt Q9H6B4 (Q9H6B4 whole entry): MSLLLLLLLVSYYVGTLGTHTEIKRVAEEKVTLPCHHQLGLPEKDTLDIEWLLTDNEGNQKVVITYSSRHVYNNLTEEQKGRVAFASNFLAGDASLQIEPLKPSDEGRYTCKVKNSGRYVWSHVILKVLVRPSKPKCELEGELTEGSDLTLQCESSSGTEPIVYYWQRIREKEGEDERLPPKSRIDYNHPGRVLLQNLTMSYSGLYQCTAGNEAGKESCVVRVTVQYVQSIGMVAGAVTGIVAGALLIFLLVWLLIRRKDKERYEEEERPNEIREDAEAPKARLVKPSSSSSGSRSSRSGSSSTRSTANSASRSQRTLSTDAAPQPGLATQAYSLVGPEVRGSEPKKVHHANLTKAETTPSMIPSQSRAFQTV
Chain of UniProt P07942 (P07942 whole entry): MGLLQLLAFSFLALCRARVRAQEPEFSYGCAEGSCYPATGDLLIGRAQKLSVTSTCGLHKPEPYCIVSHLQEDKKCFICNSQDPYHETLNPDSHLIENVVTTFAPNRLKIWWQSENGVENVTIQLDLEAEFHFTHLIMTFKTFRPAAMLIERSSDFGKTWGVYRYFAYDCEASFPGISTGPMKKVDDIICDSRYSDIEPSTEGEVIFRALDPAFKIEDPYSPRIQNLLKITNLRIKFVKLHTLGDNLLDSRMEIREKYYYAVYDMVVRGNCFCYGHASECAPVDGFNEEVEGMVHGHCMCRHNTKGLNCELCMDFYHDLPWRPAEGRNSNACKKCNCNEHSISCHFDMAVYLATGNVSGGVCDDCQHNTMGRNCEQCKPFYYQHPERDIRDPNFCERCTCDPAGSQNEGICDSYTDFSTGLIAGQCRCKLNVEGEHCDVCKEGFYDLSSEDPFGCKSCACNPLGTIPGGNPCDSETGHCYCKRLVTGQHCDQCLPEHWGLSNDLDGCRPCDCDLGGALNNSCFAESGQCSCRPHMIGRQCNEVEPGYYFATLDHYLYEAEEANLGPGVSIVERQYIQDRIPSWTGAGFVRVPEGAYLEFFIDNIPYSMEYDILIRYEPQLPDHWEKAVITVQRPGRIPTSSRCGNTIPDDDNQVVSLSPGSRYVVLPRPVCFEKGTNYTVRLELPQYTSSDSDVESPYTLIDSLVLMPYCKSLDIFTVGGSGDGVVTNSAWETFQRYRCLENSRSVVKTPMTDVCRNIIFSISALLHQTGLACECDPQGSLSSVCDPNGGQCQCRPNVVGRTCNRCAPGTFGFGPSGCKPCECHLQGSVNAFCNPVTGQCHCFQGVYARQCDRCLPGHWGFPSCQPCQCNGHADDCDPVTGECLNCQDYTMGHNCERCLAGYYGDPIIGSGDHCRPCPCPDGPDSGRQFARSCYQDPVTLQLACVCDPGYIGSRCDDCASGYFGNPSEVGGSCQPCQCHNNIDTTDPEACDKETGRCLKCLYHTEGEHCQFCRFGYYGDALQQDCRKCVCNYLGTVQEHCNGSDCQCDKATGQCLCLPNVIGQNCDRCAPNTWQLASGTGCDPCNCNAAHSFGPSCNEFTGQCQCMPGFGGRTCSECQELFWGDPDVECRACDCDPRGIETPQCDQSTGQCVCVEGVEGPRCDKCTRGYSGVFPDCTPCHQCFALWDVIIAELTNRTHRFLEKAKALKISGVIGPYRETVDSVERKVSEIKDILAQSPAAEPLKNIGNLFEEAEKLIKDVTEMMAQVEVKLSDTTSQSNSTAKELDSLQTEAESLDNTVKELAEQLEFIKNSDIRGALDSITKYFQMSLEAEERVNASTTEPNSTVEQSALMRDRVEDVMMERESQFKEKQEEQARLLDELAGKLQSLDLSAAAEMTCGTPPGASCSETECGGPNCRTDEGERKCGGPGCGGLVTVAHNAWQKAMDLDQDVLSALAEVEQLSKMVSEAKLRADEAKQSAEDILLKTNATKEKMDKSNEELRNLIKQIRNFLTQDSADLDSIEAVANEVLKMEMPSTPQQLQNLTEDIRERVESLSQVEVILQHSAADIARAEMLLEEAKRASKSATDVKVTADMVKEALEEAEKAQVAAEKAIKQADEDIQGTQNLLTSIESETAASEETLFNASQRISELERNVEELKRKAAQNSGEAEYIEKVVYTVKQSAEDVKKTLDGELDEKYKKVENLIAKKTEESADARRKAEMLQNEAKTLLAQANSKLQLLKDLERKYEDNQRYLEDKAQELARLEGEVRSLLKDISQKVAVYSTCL
Chain of UniProt P02786 (P02786 whole entry, looked up): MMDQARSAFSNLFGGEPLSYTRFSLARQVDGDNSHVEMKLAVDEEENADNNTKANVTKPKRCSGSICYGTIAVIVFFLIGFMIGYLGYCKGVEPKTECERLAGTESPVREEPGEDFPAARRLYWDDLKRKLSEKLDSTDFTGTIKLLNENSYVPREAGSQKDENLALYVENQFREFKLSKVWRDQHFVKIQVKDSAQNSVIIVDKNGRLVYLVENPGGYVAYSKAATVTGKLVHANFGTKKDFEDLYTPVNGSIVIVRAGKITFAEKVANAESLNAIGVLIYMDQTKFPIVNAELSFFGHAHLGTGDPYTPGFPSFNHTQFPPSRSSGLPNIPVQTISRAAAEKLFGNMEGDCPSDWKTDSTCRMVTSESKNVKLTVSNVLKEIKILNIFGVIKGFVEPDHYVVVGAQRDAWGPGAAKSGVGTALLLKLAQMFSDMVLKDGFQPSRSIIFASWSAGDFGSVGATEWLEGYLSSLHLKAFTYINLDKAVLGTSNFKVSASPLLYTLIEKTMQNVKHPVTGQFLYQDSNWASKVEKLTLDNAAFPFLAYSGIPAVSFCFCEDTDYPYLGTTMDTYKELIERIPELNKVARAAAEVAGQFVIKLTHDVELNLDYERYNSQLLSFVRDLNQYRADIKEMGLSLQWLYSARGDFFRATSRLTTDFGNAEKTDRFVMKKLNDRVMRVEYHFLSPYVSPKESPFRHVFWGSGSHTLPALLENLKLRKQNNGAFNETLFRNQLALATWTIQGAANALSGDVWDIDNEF
Chain of UniProt Q7Z3B1 (Q7Z3B1 whole entry, looked up): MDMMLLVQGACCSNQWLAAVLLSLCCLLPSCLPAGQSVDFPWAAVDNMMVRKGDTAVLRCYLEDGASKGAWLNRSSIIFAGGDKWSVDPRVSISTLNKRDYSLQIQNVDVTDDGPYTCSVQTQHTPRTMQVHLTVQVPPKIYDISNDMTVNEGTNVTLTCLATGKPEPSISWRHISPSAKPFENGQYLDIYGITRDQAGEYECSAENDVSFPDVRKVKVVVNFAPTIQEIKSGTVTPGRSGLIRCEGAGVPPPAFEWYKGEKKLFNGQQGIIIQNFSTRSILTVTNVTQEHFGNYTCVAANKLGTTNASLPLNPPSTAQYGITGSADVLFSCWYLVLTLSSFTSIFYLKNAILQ
Chain of UniProt O00487 (O00487 whole entry): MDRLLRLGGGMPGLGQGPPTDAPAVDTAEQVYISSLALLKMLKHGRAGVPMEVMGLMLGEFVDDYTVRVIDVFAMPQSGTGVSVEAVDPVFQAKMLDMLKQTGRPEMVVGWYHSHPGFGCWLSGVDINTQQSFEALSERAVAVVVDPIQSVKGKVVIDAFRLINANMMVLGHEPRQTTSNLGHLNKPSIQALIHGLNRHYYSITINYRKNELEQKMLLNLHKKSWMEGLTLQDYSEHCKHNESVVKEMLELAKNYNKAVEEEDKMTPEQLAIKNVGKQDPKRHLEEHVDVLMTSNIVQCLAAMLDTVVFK

| Target | lysine labeling ratio R10:1 |
| --- | --- |
| UniProt O00487 (lysine site: K154) | 0.527 (active) |
| ANXA3 (lysine site: K184) (UniProt P12429) | 1.13 (active) |
| HSPA5 (lysine site: K213) (UniProt P11021) | 5.61 |
| CHST14 (lysine site: K226) (UniProt Q8NCH0) | 1.36 (active) |
| UniProt Q16363 (lysine site: K1330) | 2.83 |
| G6PD (lysine site: K171) (UniProt P11413) | 6.51 |
| TFRC (lysine site: K672) (UniProt P02786) | 3 |
| RPS3A (lysine site: K46) (UniProt P61247) | 3.87 |
| CSPG4 (lysine site: K465) (UniProt Q6UVK1) | 1.56 (active) |
| SLC25A13 (lysine site: K487) (UniProt Q9UJS0) | 4.12 |
| FH (lysine site: K66) (UniProt P07954) | 2.79 |
| SEMA3C (lysine site: K391) (UniProt Q99985) | 4.13 |
| UniProt Q15149 (lysine site: K1718) | 4.36 |
| XRCC6 (lysine site: K297) (UniProt P12956) | 1.09 (active) |
| DYNC1H1 (lysine site: K4171) (UniProt Q14204) | 2.12 |
| VIM (lysine site: K168) (UniProt P08670) | 3.85 |
| SMOC1 (lysine site: K53) (UniProt Q9H4F8) | 2.22 |
| PLOD2 (lysine site: K412) (UniProt O00469) | 7.56 |
| RPS19 (lysine site: K115) (UniProt P39019) | 1.86 (active) |
| CD109 (lysine site: K471) (UniProt Q6YHK3) | 2.01 |
| NUMA1 (lysine site: K891) (UniProt Q14980) | 1.87 (active) |
| HMOX1 (lysine site: K243) (UniProt P09601) | 1.07 (active) |
| ATP1B1 (lysine site: K288) (UniProt P05026) | 13.2 |

| Target | lysine labeling ratio R10:1 |
| --- | --- |
| LAMB1 (lysine site: K184) (UniProt P07942) | 1.21 (active) |
| GALNT2 (lysine site: K103) (UniProt Q10471) | 2.75 |
| PPIA (lysine site: K133) (UniProt P62937) | 2.46 |
| IGF2R (lysine site: K527) (UniProt P11717) | 2.81 |
| GPC1 (lysine site: K277) (UniProt P35052) | 2.26 |
| UniProt P62280 (lysine site: K30) | 4.32 |
| RBMX (lysine site: K217) (UniProt P38159) | 8.01 |
| CCT3 (lysine site: K249) (UniProt P49368) | 1.76 (active) |
| L1CAM (lysine site: K998) (UniProt P32004) | 6.57 |
| UniProt O43570 (lysine site: K279) | 2.86 |
| ITGA5 (lysine site: K978) (UniProt P08648) | 4.71 |
| YBX1 (lysine site: K264) (UniProt P67809) | 4.18 |
| KIAA1549 (lysine site: K1262) (UniProt Q9HCM3) | 0.805 (active) |
| FAT4 (lysine site: K2561) (UniProt Q6V0I7) | 2.59 |
| UniProt Q6NZI2 (lysine site: K299) | 4.52 |
| HNRNPU (lysine site: K352) (UniProt Q00839) | 2.95 |
| CLMP (lysine site: K172) (UniProt Q9H6B4) | 4.28 |
| FASN (lysine site: K436) (UniProt P49327) | 5.67 |
| ITGB1 (lysine site: K91) (UniProt P05556) | 1.53 (active) |
| NEGR1 (lysine site: K84) (UniProt Q7Z3B1) | 1.36 (active) |
| UniProt P60842 (lysine site: K309) | 1.73 (active) |
| EPHB4 (lysine site: K486) (UniProt P54760) | 4.21 |
| RDX (lysine site: K363) (UniProt P35241) | 1.44 (active) |
